Screening results: PubChem BioAssay, The Scripps Research Institute Molecular Screening Center
PG9 Ab binder = binders of HIV-1 gp120 antibody PG9, primary screen, biochemical, TR-FRET. HIV-1 gp120 / PG9 antibody interaction. TR-FRET gp120-PG9 antibody binding. inhibition, % at 6.7 µM. hit rate 0.43% among 360,000; in the data active = inhibition above about 8.5%
MsrA act = bovine MsrA enzyme activators, primary screen, biochemical, absorbance, HTS; hit rate 0.3% among 360,000; Methionine sulfoxide reductase A (Bos taurus); activation, % at 10.6 µM; purified bovine MsrA, absorbance read-out; in the data active = activation above about 7.5%
sPLA2-III inh = human group III sPLA2 inhibitors, primary screen, biochemical, QFRET, BODIPY PC-A2 liposome substrate | Group 3 secretory phospholipase A2 (Homo sapiens), Q9NZ20 | QFRET BODIPY PC-A2 liposome hydrolysis, fluorescence | inhibition, % at 12.2 µM | hit rate 0.56% among 370,000 | AID 743126, 2013;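 active = inhibition above mean plus 3 SD of compounds lying within the high and low control bounds, cut at about 19% in these data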
Target sequence (Q9NZ20 whole entry, looked up): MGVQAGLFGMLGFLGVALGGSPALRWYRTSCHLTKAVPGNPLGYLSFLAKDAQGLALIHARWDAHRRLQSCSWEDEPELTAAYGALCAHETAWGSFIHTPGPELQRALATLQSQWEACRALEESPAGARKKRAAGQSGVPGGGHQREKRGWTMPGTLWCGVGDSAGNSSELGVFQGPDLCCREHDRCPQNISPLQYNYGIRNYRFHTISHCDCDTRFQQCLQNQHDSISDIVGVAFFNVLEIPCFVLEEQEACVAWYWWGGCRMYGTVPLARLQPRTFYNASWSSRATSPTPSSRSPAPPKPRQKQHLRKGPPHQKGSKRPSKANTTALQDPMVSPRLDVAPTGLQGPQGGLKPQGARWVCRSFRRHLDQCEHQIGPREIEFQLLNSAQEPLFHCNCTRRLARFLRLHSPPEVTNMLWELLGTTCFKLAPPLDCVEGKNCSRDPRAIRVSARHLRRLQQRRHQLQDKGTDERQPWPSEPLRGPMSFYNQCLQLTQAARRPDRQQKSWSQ
rCAG binder = binders of r(CAG) RNA repeats, primary screen, biochemical, fluorescence. inhibition, % at 3 µM. r(CAG) RNA repeat, TO-PRO-1 dye displacement fluorescence. AID 651821, 2012. hit rate 1.3% among 370,000;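 active = inhibition above the plate cutoff, the mean of all test compounds on that plate plus 3 SD, cut at about 35% in these data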;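 also: higher means more dye released from RNA so lower well fluorescence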
MsrA inh = bovine MsrA enzyme inhibitors, primary screen, biochemical, absorbance, HTS; AID 651718, 2012; purified bovine MsrA, absorbance read-out; hit rate 0.75% among 360,000; inhibition, % at 15.5 µM; Methionine sulfoxide reductase A (Bos taurus); in the data active = inhibition above about 4.5%
MsrA act confirm = bovine MsrA activators, retest, confirmation, biochemical, absorbance, HTS. activation, % at 10.6 µM. shares compounds with MsrA act. hit rate 12% among 1,000. AID 602270, 2012. purified bovine MsrA, absorbance read-out; in the data active = activation above about 4%;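 also: enzyme coupled to thioredoxin and thioredoxin reductase with NADPH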
Numbers stand for hits; n = inactive; x = not tested or not shown. Only some compounds are listed: those with a hit (about 3.2% of all), similar ones and a draw of the others.

SMILES	PG9 Ab binder	MsrA act	sPLA2-III inh	rCAG binder	MsrA inh	MsrA act confirm
O=C(NCCN1CCCCC1)c1ccc2c(c1)OCCO2	n	10.2	n	n	n	n
Cc1ccc(OCC(=O)Nn2c(C)nc3ccccc3c2=O)c(C(C)C)c1	n	8.2	n	n	n	n
CN(C)S(=O)(=O)c1ccc(C(=O)Nc2nnc(-c3ccco3)o2)cc1	n	n	n	n	n	x
COc1cccc(C(c2sc3ncnn3c2O)N2CC(C)OC(C)C2)c1 (centres undefined)	n	8.1	n	n	n	n
COc1ccc(Cn2cc(COC(=O)Nc3ccc(F)cc3)nn2)cc1	x	x	n	n	x	x
O=C(O)c1ccccc1NS(=O)(=O)c1ccc2c3c(cccc13)C(=O)N2	n	n	n	n	n	x
O=C(Nc1ccc(F)cc1)N1CCN(c2nc3ccccc3s2)CC1	n	8.0	n	n	n	n
Cc1ccc(S(=O)(=O)N(CC(=O)NC2CCC(C)CC2)c2cc(C)cc(C)c2)cc1 (centres undefined)	x	x	n	n	x	x
COC(=O)Cc1ccc(NC(=O)c2ccc3c(c2)C(=O)N(Cc2ccco2)C3=O)cc1	n	n	n	n	n	x
Nn1c(SCC(=O)Nc2ccc(OCc3ccccc3)cc2)nnc1-c1cc(-c2ccccc2)n[nH]1	x	x	n	n	x	x
N#Cc1c(-c2ccncc2)c2c([nH]c1=S)CCCC2	n	n	n	n	n	x
COCCCn1c(=O)c2ccccc2n2c(=S)[nH]nc12	n	9.8	n	n	n	5.4
O=C(O)CCCCN1C(=O)/C(=C\c2ccc(OCc3ccccc3)c(OCc3ccccc3)c2)SC1=S	n	n	n	n	n	x
COC(=O)[C@]12C[C@H](CC(=O)N3CCCCC3)C(=O)N(CCC3=CCCCC3)C1=C[C@H](C(C)C)O[C@@H]2C1CC1	x	x	n	n	x	x
COc1ccc(-c2nnc(SCC(=O)N/N=C\C=C/c3ccco3)n2-c2ccc(C)cc2)cc1	x	x	n	n	x	x
CCN(CC)S(=O)(=O)c1cc(NC(=O)COC(=O)CCC(=O)c2cccs2)ccc1C	n	8.4	n	n	n	n
Cc1nnc(N/N=C/c2ccc(Br)cc2)n1N	n	34.0	n	n	n	n
CNC(=S)Nc1ccc([N+](=O)[O-])c(C)c1	n	n	n	n	n	x
COc1ccc2c(C)cc(SCC(=O)Nc3cccnc3Cl)nc2c1	n	n	n	n	n	x
Cc1ccc(OCc2nnc(SCC(=O)c3ccc4ccccc4c3)n2-c2ccc(Cl)cc2)cc1	x	x	n	n	x	x
O=C(O)c1cc(-c2ccc(Cl)cc2)n[nH]1	n	9.2	n	n	n	n
OCCNc1nc(SCc2ccccc2)nc2sc3c(c12)CCC3	n	14.4	n	n	n	n
CC(C)(C)c1cc(NC(=O)c2ccco2)n(-c2ccccc2)n1	n	16.1	n	n	n	n
COc1ccc2c(/C=N/Nc3ccc(C(=O)O)cc3)c[nH]c2c1	n	n	n	n	n	x
O=C(NCc1ccc(Cl)cc1)OCCN1C(=O)CCC12CCC(c1ccccc1)CC2 (centres undefined)	x	x	n	n	x	x
SMILES	PG9 Ab binder	MsrA act	sPLA2-III inh	rCAG binder	MsrA inh	MsrA act confirm
Nc1nc2ccccc2n1/N=C/c1ccc([N+](=O)[O-])s1	n	8.0	n	n	n	7.8
O=C(NCCc1ccccc1)c1c(F)cccc1F	n	11.1	n	n	n	n
O=C1/C(=C\c2cccc(O)c2)SC(=S)N1Cc1ccccc1	n	n	n	n	n	x
O=C(CCCN=C1NS(=O)(=O)c2ccccc21)OCc1ccccc1	n	8.8	n	n	n	n
Cc1cc(CN(C)C(=O)c2ccc(OC3CCN(CCc4ccccc4)CC3)cc2)on1	n	11.1	n	n	n	n
O=C(C1=C(O)C(=O)N(CCN2CCOCC2)C1c1cccc(O)c1)c1cc2ccccc2o1 (centres undefined)	n	n	n	n	n	x
O=C(NCCc1csc(-c2ccccc2)n1)c1c(F)cccc1F	n	n	n	n	n	x
CCCCCCCCN1C(=O)[C@@H](CC(=O)NCCCOCCCC)C[C@@]2(C(=O)OC)C1=C[C@H](C(C)C)O[C@@H]2C1CC1	x	x	n	n	x	x
Cc1nnc(NC(=O)c2nc(S(=O)(=O)Cc3ccccc3)ncc2Cl)s1	n	11.3	n	n	n	n
N#Cc1cccc(-c2nnc(SCc3ccccc3C#N)o2)c1	n	14.3	n	n	n	n
COC(=O)[C@]12C[C@H](CC(=O)NCc3cccs3)C(=O)N(Cc3ccc(Cl)cc3Cl)C1=C[C@H](C(C)C)O[C@@H]2C1CC1	x	x	n	n	x	x
COC(=O)[C@]12C[C@H](CC(=O)N3CCOCC3)C(=O)N(CCc3ccc(OC)c(OC)c3)C1=C[C@H](C1CCCC1)O[C@@H]2C	x	x	n	n	x	x
CC(C)OC(=O)C1=CNCC(C)(C)c2c1[nH]c1cc(F)ccc21	x	x	n	x	x	x
COc1ccc(C2CC(c3cccs3)=Nc3ccccc3S2)cc1 (centres undefined)	n	10.1	n	n	n	n
O=C(COC(=O)CCCNC(=O)c1ccc(Cl)cc1)NC1CC1	n	7.9	n	n	n	n
CCN1C(=O)N(C)[C@@H](c2ccccc2)C(C(=O)OC)=C1C	n	9.3	n	n	n	n
CN(CCCOC(=O)c1cc2ccccc2o1)C1CN(Cc2cn(Cc3ccc([N+](=O)[O-])cc3)nn2)S(=O)(=O)C1 (centres undefined)	x	x	n	n	x	x
Nc1ccn([C@@H]2O[C@H](CNCc3ccc(Oc4cc(-n5cccn5)ncn4)cc3)[C@@H](O)[C@H]2O)c(=O)n1	n	n	n	n	n	x
CCCCCC(=O)NNC(=S)NC(=O)c1cccc([N+](=O)[O-])c1	n	8.9	n	n	n	n
C[C@H]1COc2cc(Br)ccc2S(=O)(=O)N1Cc1cn(Cc2ccc(Br)cc2)nn1	x	x	n	n	x	x
COc1cccc(/C=C2\CC3(OC(=O)c4cccc(F)c4)CCCN2C3)c1 (centres undefined)	x	x	n	n	x	x
COc1ccccc1-[n+]1c(C)cc(/C=C2\Sc3ccccc3N2C)cc1C	n	8.2	n	n	n	n
O=C(C1CCN(c2nc(-c3ccc(Br)cc3)cs2)CC1)N1CCNCC1	x	x	n	x	x	x
CCOC(=O)c1nn(-c2ccc(C)cc2)c(=O)c2c(N)scc12	n	8.6	n	n	n	n
Cc1ccc(NC(=O)C2CC3CCC2C3)c(C)c1 (centres undefined)	x	x	n	x	x	x
SMILES	PG9 Ab binder	MsrA act	sPLA2-III inh	rCAG binder	MsrA inh	MsrA act confirm
CCn1c(SCC(=O)Nc2ccccc2-c2ccccc2)nnc1-c1ccc(Cl)cc1	x	x	n	n	x	x
O=C(c1cccc(F)c1)n1ccc2ccc(-c3ccc4ccn(Cc5ccccc5)c4c3)cc21	x	x	n	n	x	x
OCc1ccccc1SSc1ccccc1CO	n	11.4	n	n	n	6.4
O=C(CSc1ccccc1C(=O)O)NCc1ccccc1	n	8.1	n	n	n	n
COc1cc(NC(=O)c2cccs2)c(C(=O)OCC(=O)NC(=O)NCc2ccccc2)cc1OC	n	7.9	n	n	n	n
CCOc1ccc(C(=O)NCc2ccco2)cc1	n	n	n	n	n	x
Cc1nnc(N/N=C/c2ccc([N+](=O)[O-])cc2)n1N	n	20.6	n	n	n	n
